Results taken from PubChem BioAssay (Tox21).
Values without a mark were called inactive. Where a call stands in place of a potency, no number is given. Activity calls are given as the source filed them. The call rests on the fitted dose curve; in most records, active means well fitted curve in the direction sought with a large enough effect in the repeat runs; inconclusive means weak or mixed curves; inactive means flat fitted curve, though single readings scatter.

test: qHTS assay to test for compound auto fluorescence at 590 nm (red) in HEK293 cells (AID 720679); settings: red autofluorescence 540/590 nm; series mostly up to 91.3 µM
Excerpt: National Center for Advancing Translational Sciences [NCATS]
NIH Chemical Genomics Center [NCGC]
U.S. Environmental Protection Agency [EPA]
National Institutes of Environmental Health Sciences [NIEHS]
National Toxicology Program [NTP]
U.S. Food and Drug Administration [FDA]
Compound auto fluorescence often interferes with screening of the compound library against various biological targets and signaling pathways. Some of these compounds may have fluorophoric properties. Such properties may interfere with the assay outputs resulting in false positives and/or negatives. To decrease such complications and ensure the compound activities are relevant in terms of biological response, the Tox21 10K compound library was screened for auto fluorescence.
From the fluorophores used as reporter signals in our screening assays, the auto fluorescence equivalencies of compounds against three fluorophores have been evaluated: Triamterene, Fluorescein and Rose Bengal sodium for blue, green and red fluorescence, respectively. The fluorescence intensities were measured using Excitation/Emission wavelengths at 405/460nm, 485/535nm and 540/590nm for blue, green and red labels, respectively. This assay includes the red fluorescence data.
Tox21 Assay Protocol Summary:
2,000 HEK293 cells in 5 uL of culture medium containing 10% dialyzed FBS per well were dispensed into black wall/clear bottom 1536-well plates using a Multidrop Combi Dispenser (Thermo Scientific). The assay plates were incubated for 4-5 hr at 37C to allow cell attachment to the well bottom, followed by the transfer of 23 nL compound or DMSO vehicle by a pintool work station (Kalypsys, San Diego, CA). After the assay plates were incubated overnight at 37C and 5% CO2, fluorescence intensities in the assay plates were measured by an Envision (PerkinElmer, Shelton, CT) plate reader using three labels for measuring blue, green and red fluorescence at […] 460, 535 and 590nm respectively.

| Compound | Potency | fluorescence, % of fluorescent control |
| --- | --- | --- |
| Cc1cc(O)c(Cl)c(C)c1Cl | inactive | – |
| CCCCCCCCn1sc(Cl)c(Cl)c1=O | inactive | – |
| NC(=O)CC[C@@H]1NC(=O)[C@H](Cc2ccccc2)NC(=O)[C@H](Cc2ccc(O)cc2)NC(=O)CCSSC[C@@H](C(=O)N2CCC[C@H]2C(=O)N[C@@H](CCCN=C(N)N)C(=O)NCC(N)=O)NC(=O)[C@H](CC(N)=O)NC1=O | inactive | – |
| CC(=O)SC[C@@H](Cc1ccccc1)C(=O)NCC(=O)OCc1ccccc1 | – | -1.15% [at 18.6 µM] |
| CCCCCCCCOC(=O)c1ccc(O)cc1 | inactive | – |
| C=CC(=O)OCC(CO)(COC(=O)C=C)COC(=O)C=C | inactive | – |
| CC1=C(C(=O)OC(C)C)C(c2cccc([N+](=O)[O-])c2)C(C(=O)OC2CN(C(c3ccccc3)c3ccccc3)C2)=C(N)N1 (stereo not given) | inactive | – |
| N=C1N=C(N)c2ccccc21 | inactive | – |
| CCC(Cl)C(Cl)C(Cl)CC(Cl)C(Cl)C(C)Cl (stereo not given) | inactive | – |
| C[n+]1ccn(Cc2ccccc2)c1 | inactive | – |
| O=[N+]([O-])c1cc([N+](=O)[O-])c2ccc(S(=O)(=O)O)cc2c1O | inactive | – |
| Nc1ccccc1O | inactive | – |
| OCCN(CCO)c1nc(N2CCCCC2)c2nc(N(CCO)CCO)nc(N3CCCCC3)c2n1 | inactive | – |
| O=C(Nc1cccc(Cl)c1)OCC#CCCl | inactive | – |
| COCCCC/C(=N\OCCN)c1ccc(C(F)(F)F)cc1 | inactive | – |
| CNC(=O)c1ccccc1 | inactive | – |
| CCCN(CCC)C(=O)C(CCC(=O)OCCCN1CCN(CCOC(=O)Cc2c(C)n(C(=O)c3ccc(Cl)cc3)c3ccc(OC)cc23)CC1)NC(=O)c1ccccc1 (stereo not given) | inactive | – |
| O=CC=C(c1ccccc1)c1ccccc1 | inactive | – |
| O=C(NO)C1(NS(=O)(=O)c2ccc(Oc3ccc(F)cc3)cc2)CCOCC1 | inactive | – |
| CCOC(=O)O[C@H](C)OC(=O)c1ccc2c(c1)cc(C(=O)NC1CCN(C(C)C)CC1)n2Cc1cc(-c2ccc(Cl)s2)on1 | inactive | – |

| Compound | Potency | fluorescence, % of fluorescent control |
| --- | --- | --- |
| Cc1cccc2c1cc1ccc3cccc4ccc2c1c34 | inactive | – |
| O=C1c2ccccc2Cc2ccccc21 | inactive | – |
| O=C(N/N=C/c1ccccc1O)c1ccncc1 | inactive | – |
| CCCCN(CCCC)C(=O)N(CCCC)CCCC | inactive | – |
| Cc1cccc(S(=O)(=O)O)c1C | inactive | – |
| CCCCCCCC/C=C/CCCCCCCC1=NCCN1CCO | inactive | – |
| [Cl][Au]([Cl])[Cl] | inactive | – |
| Nc1c2ccccc2nc2ccccc12 | inactive | – |
| O=c1[nH]cnc2nc[nH]c12 | inactive | – |
| CCC1=C[C@@H]2CN(C1)Cc1c([nH]c3ccccc13)[C@@](C(=O)OC)(c1cc3c(cc1OC)N(C)[C@H]1[C@@](O)(C(=O)OC)[C@H](OC(C)=O)[C@]4(CC)C=CCN5CC[C@]31[C@@H]54)C2 | inactive | – |
| CCc1cc(SCc2sc(-c3ccc(C(F)(F)F)cc3)nc2CN2CCN(c3ccc(OC)cc3)CC2)ccc1OCC(=O)O | inactive | – |
| CCc1cc(Cc2cc(CC)c(N)c(CC)c2)cc(CC)c1N | inactive | – |
| O=C(O)c1ccc(Cl)c(Cl)c1 | inactive | – |
| COc1ccc(C(=O)/C(Br)=C\C(=O)O)cc1 | inactive | – |
| C/C=C1/C(=O)C[C@H]2[C@@H]3CCC4=CC(=O)CC[C@]4(C)[C@H]3CC[C@]12C | inactive | – |
| CCCCCCCCOc1ccccc1C(=O)Nc1ccc(C(=O)OCC[N+](C)(CC)CC)cc1 | inactive | – |
| CC(C)=CCOc1ccc(/C=C/C(=O)c2ccc(OCC=C(C)C)cc2OCC(=O)O)cc1 | inactive | – |
| OCc1c[nH]c2ccccc12 | inactive | – |
| CCN(C(=O)N(CC)c1ccccc1)c1ccccc1 | inactive | – |
| CC1(C)CCC(C)(C)c2cc(C(=O)Nc3ccc(C(=O)O)cc3)ccc21 | inactive | – |
